# Unmarked numbers belong to inactive results. Active and inactive are the calls of the source. No rule for the calls is given here.
# Test: Bfl-1 counter-screen inhibitors, SAR follow-up, counter-screen for UBC13 polyubiquitination inhibitor project, biochemical, set 4 (AID 602400)
# Conditions: Bfl-1 counterscreen for UBC13 inhibitors
row,Structure (SMILES),IC50
1,Cc1ccc(NC(=O)C2CCN(c3ncnc4c3nc3n4CCCCC3)CC2)cc1Cl,> 100 µM
2,O=C(Nc1ccc(CN2CCCCC2)cc1)C1CCN(c2ncnc3c2nc2n3CCCCC2)CC1,> 100 µM
3,O=C(NCc1ccc(Cl)c(Cl)c1)C1CCCN(c2ncnc3c2nc2n3CCCCC2)C1 (stereo not drawn),> 100 µM
4,CC1CC(C)CN(C(=O)C2CCN(c3ncnc4c3nc3n4CCCCC3)CC2)C1 (stereo not drawn),> 100 µM
5,O=C(C1CCN(c2ncnc3c2nc2n3CCCCC2)CC1)N1CCN(c2ccc(F)cc2)CC1,> 100 µM
6,CC1CCCCN1C(=O)C1CCN(c2ncnc3c2nc2n3CCCCC2)CC1 (stereo not drawn),> 100 µM
7,O=C(NCC1CCN(Cc2ccc(Cl)c(Cl)c2)CC1)C1CCCN(c2ncnc3c2nc2n3CCCCC2)C1 (stereo not drawn),> 100 µM
8,O=C(NCCCN1CCN(c2ccccc2)CC1)C1CCCN(c2ncnc3c2nc2n3CCCCC2)C1 (stereo not drawn),> 100 µM
9,O=C(Nc1cc(F)ccc1F)C1CCN(c2ncnc3c2nc2n3CCCCC2)CC1,> 100 µM
10,CN(CCNC(=O)C1CCN(c2ncnc3c2nc2n3CCCCC2)CC1)Cc1ccccc1,> 100 µM
11,O=C(NCc1ccc(Cl)c(Cl)c1)C1CCN(c2ncnc3c2nc2n3CCCCC2)CC1,> 100 µM
12,O=C(NCC1CCN(Cc2cccc(Cl)c2)CC1)[C@H]1CCCN(c2ncnc3c2nc2n3CCCCC2)C1,> 100 µM
13,CCCN1CCN(C(=O)C2CCN(c3ncnc4c3nc3n4CCCCC3)CC2)CC1,> 100 µM
14,COc1ccc(NC(=O)C2CCN(c3ncnc4c3nc3n4CCCCC3)CC2)cc1Cl,> 100 µM
15,O=C(C1CCN(c2ncnc3c2nc2n3CCCCC2)CC1)N1CCOCC1,> 100 µM
16,Cc1cccc(NC(=O)C2CCN(c3ncnc4c3nc3n4CCCCC3)CC2)c1,> 100 µM
17,O=C(C1CCN(c2ncnc3c2nc2n3CCCCC2)CC1)N1CCN(c2ccccn2)CC1,> 100 µM
18,CCC1CCCCN1CCCNC(=O)C1CCN(c2ncnc3c2nc2n3CCCCC2)CC1 (stereo not drawn),> 100 µM
19,O=C(NCC1CCN(Cc2ccccc2F)CC1)C1CCCN(c2ncnc3c2nc2n3CCCCC2)C1 (stereo not drawn),> 100 µM

row,Structure (SMILES),IC50
1,O=C(NCc1ccc(Cl)c(Cl)c1)C1CCCN(c2ncnc3c2nc2n3CCCC2)C1 (stereo not drawn),> 100 µM
2,O=C(NCC1CCN(Cc2ccc(Cl)cc2)CC1)C1CCCN(c2ncnc3c2nc2n3CCCC2)C1 (stereo not drawn),76.8 µM (active)
3,Cc1cccc(NC(=O)C2CCN(c3ncnc4c3nc3n4CCCC3)CC2)c1,23 µM (active)
4,O=C(NCC1CCN(Cc2ccccc2Cl)CC1)C1CCCN(c2ncnc3c2nc2n3CCCC2)C1 (stereo not drawn),> 100 µM
5,Cc1ccc(NC(=O)C2CCCN(c3ncnc4c3nc3n4CCCCC3)C2)cc1F (stereo not drawn),> 100 µM
6,Cc1ccc(C)c(N2CCN(CCCNC(=O)C3CCCN(c4ncnc5c4nc4n5CCCCC4)C3)CC2)c1 (stereo not drawn),> 100 µM
7,O=C(NCc1cccc(Cl)c1)C1CCN(c2ncnc3c2nc2n3CCCC2)CC1,> 100 µM
8,Cc1ccc(NC(=O)C2CCCN(c3ncnc4c3nc3n4CCCCC3)C2)cc1Br (stereo not drawn),> 100 µM
9,O=C(Nc1cccc(Cl)c1)C1CCN(c2ncnc3c2nc2n3CCCCC2)CC1,> 100 µM
10,Cc1ccc(NC(=O)C2CCN(c3ncnc4c3nc3n4CCCCC3)CC2)cc1Br,> 100 µM
11,O=C(NCC1CCN(Cc2cccc(Cl)c2)CC1)C1CCCN(c2ncnc3c2nc2n3CCCCC2)C1 (stereo not drawn),> 100 µM
12,COc1ccccc1N1CCN(CCCNC(=O)C2CCCN(c3ncnc4c3nc3n4CCCCC3)C2)CC1 (stereo not drawn),> 100 µM
13,O=C(NCC1CCN(Cc2ccc(Cl)c(Cl)c2)CC1)C1CCCN(c2ncnc3c2nc2n3CCCC2)C1 (stereo not drawn),> 100 µM
14,Cc1c(Cl)cccc1NC(=O)C1CCN(c2ncnc3c2nc2n3CCCCC2)CC1,> 100 µM
15,Cc1ccc(NC(=O)C2CCN(c3ncnc4c3nc3n4CCCC3)CC2)cc1C,20.8 µM (active)
16,Cc1ccc(NC(=O)C2CCCN(c3ncnc4c3nc3n4CCCC3)C2)cc1Br (stereo not drawn),> 100 µM
17,O=C(c1ccco1)N1CCN(C(=O)C2CCN(c3ncnc4c3nc3n4CCCCC3)CC2)CC1,> 100 µM
18,O=C(NCC1CCN(Cc2ccccc2Cl)CC1)C1CCCN(c2ncnc3c2nc2n3CCCCC2)C1 (stereo not drawn),> 100 µM
19,Cc1ccc(NC(=O)C2CCCN(c3ncnc4c3nc3n4CCCC3)C2)cc1F (stereo not drawn),> 100 µM
